Reference: PubChem BioAssay (NCI)
The panel holds about 83,000 compounds, 20% with a hit somewhere; the sample as a whole holds those more often.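 For each line, cells grew in 96-well plates with the test compound present at a single concentration for 48 hours.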 Unmarked numbers belong to inactive results. Active and inactive are the calls of the source. Rule for the calls: active = growth percent below 10; inactive = the rest.

These molecules were tested on HS 578T breast (assay: NCI-60 one-dose screen, 48 h (100 = growth as untreated, 0 = no growth, -100 = all killed)). Conditions: 10 µM.
`CC(C)c1[nH]ncc1-c1nc2ccc3[nH]ncc3c2c2c1CCCC2` was tested, and the growth was -1.07% (active). In the case of `Cc1cc(-c2nnc(/C=C/c3ccc4c(c3)OCO4)o2)n[nH]1`, the growth is reported as 80%. Work on `CCN(CC)CCCCCCCNc1cc(OC)cc2c(C)ccnc12` yielded a growth of 72.4%. With `CCCc1n(Cc2ccc3ccccc3n2)cc[n+]1Cc1ccc2ccccc2n1` the growth was 58.8%. With `COc1ccc(/C=C2\N=C(c3cccnc3)N(c3ccccc3)NC2=O)cc1` the growth was 92%. `COc1ccc(Sc2[nH]c(C=O)c3ccccc23)cc1` gave a growth of 54.4%. In the case of `COc1ccc(-n2nc(C(=O)NCC(=O)Nc3nc4cc(OC)ccc4s3)c3ccccc3c2=O)cc1`, the growth is reported as -4.47% (active). `CCCCN(CCCC)CCCN=c1nc2c(c(N)n1-c1ccccc1)c(=S)n(-c1ccccc1)c(=S)n2-c1ccccc1` was tested, and the growth was -64.6% (active). Work on `O=C(/C=C/c1ccccc1)C(Br)C(Br)c1ccccc1` (stereo not given) yielded a growth of 100%. Molecule `COc1ccc(Nc2ncccc2C(=O)NCc2cn(Cc3cc(OC)cc(OC)c3)nn2)cc1` has a growth of 86.2%. With `CN(C)c1ccc(C(c2ccccc2)c2ccc(N(C)C)cc2)cc1` the growth was 98.8%. `COc1ccc(/C(=C\c2cc(OC)c(OC)c(OC)c2)C(=O)N2CCNCC2)cc1` was tested, and the growth was 102%. Work on `CC(=O)c1ccc(Nc2nc(Cl)nc(Oc3c(Cl)cccc3Cl)n2)cc1` yielded a growth of 74.3%. In the case of `COc1cc2nccc(Oc3ccc(NC(=O)C4(C(=O)Nc5ccc(F)cc5)CC4)cc3)c2cc1Oc1ccc(N)cn1`, the growth is reported as 7.33% (active). Molecule `N#Cc1nc(-c2ccc(Cl)cc2)cc(-c2ccc(Nc3nc(N4CCCCC4)nc(N4CCCCC4)n3)cc2)c1N` has a growth of 94.1%.
